Reference: PubChem BioAssay (NCI)
This is part of a sample that, as a whole, favours compounds with a hit. Of some 79,000 tested, about 15% had one in any assay. Values without a mark were called inactive. Activity calls are given as the source filed them. Cut-off read from the data, not from the text of the source: active = growth inhibition above about 70%; inactive = the rest.

What was measured:
[1] = NCI Yeast Anticancer Drug Screen. Data for the rad50 strain (AID 155);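 note: 0% = growth of vehicle-only cultures of the same strain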; conditions: S. cerevisiae rad50 strain growth inhibition, hits give high values
Procedure, shortened: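 Growth of the mutant yeast was measured after compound exposure and referenced to vehicle-treated cultures.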

[2] = NCI Yeast Anticancer Drug Screen. Data for the mec2-1 strain (AID 157); conditions: S. cerevisiae mec2-1 strain, hits give high values
Procedure, shortened: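 Cells of the genetically defined mec2-1 yeast strain are incubated with test compound. Inhibition of growth is calculated against vehicle-treated controls.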

[3] = NCI Yeast Anticancer Drug Screen. Data for the sgs1 mgt1 strain (AID 161);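 note: 0% = growth of cultures given vehicle only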; conditions: S. cerevisiae sgs1 mgt1 strain, hits give high values
Procedure, shortened: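 Test agents were incubated with a DNA-repair-mutant yeast strain. Growth was then read and compared against vehicle-treated controls.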

[4] = NCI Yeast Anticancer Drug Screen. Data for the cln2 rad14 strain (AID 165);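 note: 0% = growth equal to vehicle treated cultures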; conditions: S. cerevisiae cln2 rad14 strain, hits give high values
Procedure, shortened: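 The screen exposed genetically defined yeast (cln2 rad14) to test compounds and scored growth inhibition relative to vehicle-treated controls.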

[5] = NCI Yeast Anticancer Drug Screen. Data for the bub3 strain (AID 167); conditions: S. cerevisiae bub3 mutant strain, hits give high values
Procedure, shortened: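 Whole-cell yeast assay. The mutant strain was incubated with compounds, and growth inhibition was determined by comparison with vehicle-treated cells.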

[6] = NCI Yeast Anticancer Drug Screen. Data for the mlh1 rad18 strain (AID 175); conditions: S. cerevisiae mlh1 rad18 strain growth inhibition, hits give high values
Procedure, shortened: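 Compound-treated yeast growth, normalised to vehicle controls. Strain bears defined DNA repair mutations.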

[7] = at 5.0 µM (retest, dose inferred, filed as 0.5)
[8] = at 50.0 µM (retest, dose inferred, filed as 5.0)

| Structure (SMILES) | growth inhibition [1, 7] | growth inhibition [1, 8] | growth inhibition ([1]; at 50.0 µM) | growth inhibition [2, 7] | growth inhibition [2, 8] | growth inhibition ([2]; at 50.0 µM) | growth inhibition [3, 7] | growth inhibition [3, 8] | growth inhibition ([3]; at 50.0 µM) | growth inhibition [4, 7] [%] | growth inhibition [4, 8] | growth inhibition ([4]; at 50.0 µM) | growth inhibition [5, 7] | growth inhibition [5, 8] | growth inhibition ([5]; at 50.0 µM) | growth inhibition [6, 7] | growth inhibition [6, 8] | growth inhibition ([6]; at 50.0 µM) |
| --- | --- | --- | --- | --- | --- | --- | --- | --- | --- | --- | --- | --- | --- | --- | --- | --- | --- | --- |
| C=CCOc1ccccc1C(OCC)OCC | 8% | 74% (active) | 46.5% | 7% | 35% | 23.3% | 8% | 76% (active) | 52.6% | 11 | 32% | 7.75% | 7% | 81% (active) | 30.2% | 0% | 87% (active) | 43.8% |
| O=C1c2ccccc2C(=O)c2c1ccc(O)c2O | 79% (active) | 96% (active) | 83.3% (active) | 75% (active) | 94% (active) | 75.8% (active) | 91% (active) | 94% (active) | 81.5% (active) | 23 | 63% | 65.7% | 80% (active) | 93% (active) | 77.9% (active) | 90% (active) | 96% (active) | 79% (active) |
| CC(c1ccc(OCc2ccccc2)cc1)c1cc2c(cc1OCCO)OCO2 (stereo not given) | 3% | 46% | 61.2% | -1% | 41% | 76.2% (active) | 9% | 57% | 31.9% | -1 | 47% | 43.5% | 6% | 58% | 49.7% | 4% | 62% | 43.2% |
| COCc1ccc([N+](=O)[O-])o1 | 17% | 89% (active) | 71.5% (active) | 1% | 35% | 21.6% | 11% | 76% (active) | 78.7% (active) | 6 | 24% | 7.65% | 2% | 36% | 1.2% | 17% | 84% (active) | 66.2% |
| CCCCC(/C=N\NC(=O)c1ccc[n+](C)c1)=C/c1ccccc1 | 18% | 1% | 88.3% (active) | 1% | -3% | 95.4% (active) | -6% | -3% | 88.7% (active) | -2 | -5% | 18.5% | -4% | -7% | 94.5% (active) | -1% | 16% | 90.6% (active) |
| COC(=O)[C@@H](O)[C@]1(C(=O)OC)C2O[C@@H](OC)[C@@H]1CCCCCC[C@H]2O | 21% | 11% | -2.05% | 10% | 11% | 0.45% | 10% | 17% | -6.85% | 17 | 29% | 2.1% | 18% | 13% | 8.85% | 19% | 12% | -1.95% |
| CC(C)(C)OC(=O)N[C@H]1CC2(C=C(Cl)C(=O)C(Cl)=C2)OC1=O | 32% | 70% (active) | 86.5% (active) | 16% | 72% (active) | 80.8% (active) | 23% | 90% (active) | 90.8% (active) | 13 | 31% | 69.2% | 14% | 83% (active) | 70.4% (active) | 43% | 92% (active) | 81% (active) |
| CC1(C(Cl)(Cl)Cl)C=CC(=NO)C=C1 (stereo not given) | 1% | 28% | 65.8% | 2% | 34% | 21.4% | 1% | 44% | 70.8% (active) | 3 | 26% | 30.1% | -4% | 29% | 18.7% | -4% | 34% | 54.1% |
| C=C1C2Oc3ccccc3C1N(c1ccccc1)O2 (stereo not given) | 9% | 23% | 35% | 8% | 35% | 19.9% | 4% | 62% | 66% | 4 | 24% | 39.1% | 1% | 26% | 9.45% | 5% | 35% | 70.5% (active) |
| CCCOC(=O)C(Br)C(Br)C(=O)OCCC (stereo not given) | 60% | 97% (active) | 90.5% (active) | 57% | 98% (active) | 93% (active) | 36% | 100% (active) | 93.5% (active) | 59 | 101% (active) | 91% (active) | 46% | 100% (active) | 91.8% (active) | 44% | 98% (active) | 90.5% (active) |
